Experimental data from PubChem BioAssay AID488845 (National Center for Advancing Translational Sciences (NCATS), 2010).
The source made the active and inactive calls. Calls follow the shape of the dose curve; as a rule, active = well fitted curve in the direction sought with a large enough effect; inactive = no such curve, though single readings can be large or run the other way.

The compounds below were run against Lysosomal acid glucosylceramidase (Homo sapiens) (UniProt P04062) (assay: qHTS Assay for Inhibitors and Activators of N370S glucocerebrosidase as a Potential Chaperone Treatment of Gaucher Disease: Primary Screen Confirmation Using LC/MS). Conditions: N370S GC spleen homogenate, 4MU-glucoside, LC/MS detection.
Lysosomal acid glucosylceramidase (Homo sapiens), sequence (P04062 whole entry N409S): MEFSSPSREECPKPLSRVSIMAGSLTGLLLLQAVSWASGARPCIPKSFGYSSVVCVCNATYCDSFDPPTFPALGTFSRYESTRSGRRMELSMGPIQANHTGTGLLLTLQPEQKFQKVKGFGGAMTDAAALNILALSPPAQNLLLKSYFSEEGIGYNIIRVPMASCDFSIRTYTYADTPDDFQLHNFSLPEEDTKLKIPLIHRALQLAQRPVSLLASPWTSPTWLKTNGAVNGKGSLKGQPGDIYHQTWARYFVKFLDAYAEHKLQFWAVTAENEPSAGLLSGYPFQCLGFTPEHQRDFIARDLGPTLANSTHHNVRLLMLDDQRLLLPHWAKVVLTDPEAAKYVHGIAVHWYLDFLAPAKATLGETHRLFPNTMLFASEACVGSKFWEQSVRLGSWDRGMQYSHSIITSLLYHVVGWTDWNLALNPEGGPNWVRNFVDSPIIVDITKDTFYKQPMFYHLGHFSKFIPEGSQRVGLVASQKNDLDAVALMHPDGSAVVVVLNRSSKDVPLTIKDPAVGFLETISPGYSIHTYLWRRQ
Description: NIH Chemical Genomics Center [NCGC] NIH Molecular Libraries Probe Production Centers Network [MLPCN] MLPCN Grant: MH086442-01 Assay Submitter (PI): Wei Zheng Glucocerebrosidase (GC) catalyzes the hydrolysis of beta-glucocerebroside to glucose and ceramide in lysosomes. Mutations in the glucocerebrosidase gene result in Gaucher disease, an autosomal recessive lysosomal storage disorder. Many of the mutations encountered in patients with Gaucher disease are missense alterations that may cause misfolding, decreased stability and/or mistrafficking of this lysosomal protein. […] These inhibitors include iminosugar analogs and three non-iminosugar inhibitors identified from a previous HTS of 62,000 compounds with the wild type recombinant enzyme. However, the enhancement of enzyme activity by the chaperone action of an enzyme inhibitor must be balanced against the direct inhibition of the enzyme. An enzyme activator could also function as a chaperone by binding to the enzyme and helping to correct its misfolding and mistrafficking. While activators for GC have not yet been identified, they may have better therapeutic potential than inhibitors. Therefore the discovery and development of chemical activators may provide a new strategy for the chaperone therapy. We have optimized a new assay using N370S mutant GC derived from the spleen of a Gaucher patient. […] In addition, the MLPCN compound library has expanded, which increases the chance of finding new and better probes. This assay uses liquid chromatography linked to a mass spectrometer to assess the ability of glucocerebrosidase in the spleen homogenate to cleave either 4-methylumbelliferyl-beta-D-glucopyranoside substrate or a labeled version of the natural substrate, glucosylceramide.
NCGC Assay Protocol Summary: This is a fluorogenic enzyme assay with 4-methylumbelliferyl-beta-D-glucopyranoside as the substrate and N370S glucocerebrosidase from human spleen homogenate as the enzyme preparation. Upon the hydrolysis of this fluorogenic substrate, the resulting product, […] which can be detected by a standard fluorescence plate reader. Data were normalized to the controls for basal activity (without enzyme) and 100% activity (with enzyme). The AC50 values were determined from concentration-response data modeled with the standard Hill equation. Assay buffer: 50 mM citric acid (titrated with potassium phosphate to pH 5.0), 100 mM potassium chloride, 10 mM sodium chloride, 1 mM magnesium chloride, 0.01% Tween-20. […] Compounds were monitored using fluorescence detection with an excitation wavelength of […]. […]
`O=C(Nc1ccccc1Sc1ccccc1)c1cnn2c1NC(=C1CC1)C=C2C(F)F` was tested, and the Potency was 3 µM (active). In the case of `Cc1cc(C)n2ncc(C(=O)Nc3ccc(C(F)(F)F)cc3)c2n1`, the Potency is reported as 1.34 µM (active). With `Cc1cc(C)n2ncc(C(=O)Nc3ccc(Br)cc3)c2n1` the Potency was 1.19 µM (active). For `C#Cc1ccc(NC(=O)c2cnn3c(C)cc(C)nc23)cc1`, the Potency was 3.73 µM (active).
